High-throughput results from PubChem.
CCT modulator: High-Throughput Screening for Modulators of Cytosolic Chaperonin Activity; purified chaperonin ATPase assay, HTRF ADP detection, 30 min; activity change, % (no concentration beside the values), hits read low; 0.3% of 360,000 active; AID 651819, 2012; in the data active means activity change below about -30%; further: on the % scale 0 is the no-effect control and ±100 the full control effect
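TRiC (40 or 20 nM final, by batch activity) in 30 mM Tris pH 7.4, 100 mM KCl, 5 mM MgCl2, 1 mM DTT was treated with compound at 76 uM single dose, then 10 uM ATP, 30 min at 37 °C. ADP was read by HTRF Transcreener.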
TSHR antagonist: Antagonists of the Thyroid Stimulating Hormone Receptor: HTS campaign | Thyrotropin receptor (Homo sapiens), P16473 | TSHR-expressing cells, TSH-stimulated cAMP HTRF, 2 h; hits give low values | activity change, negative = inhibition, % at 11.5 µM | 0.2% of 330,000 active;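 active means activity change below a set negative limit, meaning inhibition stronger than a set level, cut at about -70% in these data; inconclusive means activity change between two set negative limits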; further: on the % scale 0 is the no-effect control and ±100 the full control effect
Target sequence (P16473 whole entry, looked up): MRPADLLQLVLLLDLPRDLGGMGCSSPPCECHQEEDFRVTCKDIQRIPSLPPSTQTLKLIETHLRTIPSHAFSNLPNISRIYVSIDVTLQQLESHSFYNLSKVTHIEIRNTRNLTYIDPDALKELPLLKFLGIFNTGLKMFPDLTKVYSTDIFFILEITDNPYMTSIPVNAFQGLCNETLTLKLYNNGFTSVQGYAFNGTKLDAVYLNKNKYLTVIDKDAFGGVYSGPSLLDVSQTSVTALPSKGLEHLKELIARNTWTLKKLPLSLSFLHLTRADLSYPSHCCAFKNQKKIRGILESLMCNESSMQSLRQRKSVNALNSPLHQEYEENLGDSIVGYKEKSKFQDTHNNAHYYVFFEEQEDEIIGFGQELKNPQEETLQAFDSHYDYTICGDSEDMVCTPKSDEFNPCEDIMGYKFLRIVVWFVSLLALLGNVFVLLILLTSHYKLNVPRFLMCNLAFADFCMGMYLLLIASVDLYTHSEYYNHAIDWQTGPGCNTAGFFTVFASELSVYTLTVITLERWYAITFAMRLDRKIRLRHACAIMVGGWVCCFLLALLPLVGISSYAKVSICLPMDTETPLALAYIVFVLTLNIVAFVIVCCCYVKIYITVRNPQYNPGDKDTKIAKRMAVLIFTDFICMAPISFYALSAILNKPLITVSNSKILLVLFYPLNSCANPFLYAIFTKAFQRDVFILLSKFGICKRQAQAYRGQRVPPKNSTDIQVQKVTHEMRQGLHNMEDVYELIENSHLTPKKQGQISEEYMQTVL
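Inhibition of cAMP made by TSHR-expressing cells under TSH stimulation (4nM final, EC80; 2 h, 37 deg C) is quantified with a one-step lysis HTRF kit, anti-cAMP cryptate versus cAMP-d2.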
gsp agonist: qHTS for Agonist of gsp, the Etiologic Mutation Responsible for Fibrous Dysplasia/McCune-Albright Syndrome: qHTS; gsp mutant cells, cAMP HTRF, 30 min; Potency, µM (highest dose often 76.9 µM), inactives show at the highest dose activation (cAMP increase), actives largely listed as activators; 0.13% of 340,000 active; active means well fitted activation curve with a large enough effect; inconclusive means small, poorly fitted or top-dose-only effect, or another doubt; inactive means no such curve, though single readings can be large or run the other way; cell line not stated here;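 further: phosphodiesterase inhibitor Ro 20-1724 added with compounds to block cAMP breakdown; potency means the concentration at half of the fitted maximal effect; nearly all actives have a fitted effect of over 60% in size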
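Cells stably selected in G418 were plated at 2000/well, grown 16-24 hr, then given compounds in DMSO with the PDE inhibitor […] (300 uM solution added) for 30 min at 37C; cAMP was read by HTRF.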
uPA generation: qHTS for Inhibitors of Cell Surface uPA Generation; cell surface uPA generation assay, qHTS; Potency, µM (titrated, usually from 38.3 µM), for inactives: at the highest dose activity change, negative = inhibition, actives largely listed as inhibitors; 0.31% of 330,000 active; active means well fitted inhibition curve with a large enough effect; inconclusive means small, poorly fitted or top-dose-only effect; inactive means no such curve, though single readings can be large or run the other way; tested in mouse RAW 264.7 cells; further: potency means the concentration at half of the fitted maximal effect; on the % scale 0 is the no-effect control and ±100 the full control effect; nearly all actives have a fitted effect of over 55% in size
MmCpn inh: Inhibitors of TCP-1 ring complex (TRiC) of Methanococcus maripaludis (MmCpn): qHTS. AID 504842, 2011. 0.031% of 330,000 active. Potency, µM (top dose mostly 76.9 µM), for the others: at the top dose activity, negative = inhibition, most hits filed as inhibitors. Chaperonin Mm-Cpn (Methanococcus maripaludis). purified Mm-Cpn ATPase, ADP Transcreener TR-FRET; active means well fitted inhibition curve with a large enough effect; inconclusive means small, poorly fitted or top-dose-only effect; further: potency means the concentration at half of the fitted maximal effect; on the % scale 0 is the no-effect control and ±100 the full control effect; nearly all actives have a fitted effect of over 80% in size
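Quantitative HTS used 25 nM Mm-CPN and 10 uM ATP in magnesium/KCl Tris buffer, pH 7.4, with 1 mM DTT. Hydrolysis ran 30 min at 37°C; ADP was read by HTRF.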
gsp antagonist: qHTS for Antagonists of gsp, the Etiologic Mutation Responsible for Fibrous Dysplasia/McCune-Albright Syndrome: qHTS | gsp-mutant cells, cAMP HTRF, 30 min | Potency, µM (top dose mostly 76.9 µM), without a hit: at the top dose activity change, negative = inhibition, hits mostly inhibitors | 0.4% of 340,000 active | AID 624288, 2012; calls by dose curve; cell line not stated here;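 further: intracellular cAMP measured with PDE inhibitor Ro 20-1724 present during compound exposure; potency means the concentration at half of the fitted maximal effect; on the % scale 0 is the no-effect control and ±100 the full control effect; nearly all actives have a fitted effect of over 65% in size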
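Measurement of cellular cAMP by homogeneous time-resolved fluorescence following a 30 min compound exposure at 37C. The PDE inhibitor […] was present throughout; the assay buffer was DPBS with 0.05% BSA and 0.005% Tween 20.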
Numbers without * were called inactive; [ ] = remark or other dose. Rows were chosen to be rich in hits. Some 1.2% of all compounds tested hit in one or more screens of this group.

CC(=O)n1cc(C2CC(=O)OC3=C2CC(=O)C(C)(C)C3)c2ccccc21 (centres undefined) was read as CCT modulator -106* and gsp agonist -42%.
O=C(NCC1CC1)c1ccc2c3n(nc2c1)-c1ccc(Cl)cc1CO3 was read as CCT modulator -3, gsp agonist 23%, uPA generation inconclusive and gsp antagonist -23%.
`CCCCOc1ccc(N(CC(=O)NC(C)(C)CC)C(=O)CCC(=O)Nc2ccccn2)cc1` gave CCT modulator -1, TSHR antagonist 7, gsp agonist 2%[15.4 µM], uPA generation 4%, MmCpn inh 1% and gsp antagonist -5%.
CCN(C=NC1=NN(c2cccc(C(F)(F)F)c2)CC1)CC was read as CCT modulator -3, TSHR antagonist -10, gsp agonist -1%, uPA generation -8%, MmCpn inh -6% and gsp antagonist -15%.
For CN(C(=O)c1cccc(C(=O)N(C)c2ccccc2)c1)c1ccccc1 the results were CCT modulator 0, TSHR antagonist -7, gsp agonist 9%, uPA generation 21%, MmCpn inh -1% and gsp antagonist 11%.
Cc1ccc(N2CC(C(=O)NCC3CCCO3)CC2=O)cc1Cl (centres undefined) was read as CCT modulator -143*, TSHR antagonist 12, gsp agonist 13%, uPA generation -1%, MmCpn inh 1% and gsp antagonist -5%.
`CCS(=O)(=O)c1ncc(Cl)c(C(=O)Nc2ccc(S(=O)(=O)N3CCC(C)CC3)cc2)n1` gave CCT modulator -9, TSHR antagonist -78*, gsp agonist -13%[15.4 µM], uPA generation -5%, MmCpn inh -9% and gsp antagonist -1%.
Cc1ccc(C(=O)NCCNc2nc3cc(C)c(C)cc3cc2C)cc1 was read as CCT modulator -2, TSHR antagonist 9, gsp agonist 22µM*, uPA generation 2%, MmCpn inh -1% and gsp antagonist 3%.
Screening CCn1c(SCC(=O)Nc2cc(C)on2)nc2sc3c(c2c1=O)CCCC3 returned CCT modulator 4, TSHR antagonist 13, gsp agonist inconclusive, uPA generation -5%, MmCpn inh -10% and gsp antagonist 9%.
CN(C)c1ccc(-c2[nH][nH]c(=O)c2NC(=O)c2ccccn2)cc1 was read as CCT modulator -36*.
`O=C(NC1CC1)C1CCN(S(=O)(=O)c2cc([N+](=O)[O-])ccc2Cl)CC1` gave CCT modulator -3, TSHR antagonist -8, gsp agonist -28%, uPA generation -7%, MmCpn inh 0% and gsp antagonist -12%.
`COc1cccc(CNC(=O)c2nnn(CC(=O)Nc3ccc(C)c(C)c3)c2N)c1` gave CCT modulator 0, TSHR antagonist 0, gsp agonist -18%, uPA generation 3%, MmCpn inh -1% and gsp antagonist 11%.
`CCn1c(C)[n+](CC)c2ccc(C(=O)N(C)c3ccccc3)cc21` gave CCT modulator -33*, TSHR antagonist 1, gsp agonist 38%, uPA generation 4%, MmCpn inh -3% and gsp antagonist 5%.
For O=C(CCS(=O)CCC(=O)NCc1ccccc1)NCc1ccccc1 the results were CCT modulator -2, TSHR antagonist 28, gsp agonist -28%, uPA generation 1%, MmCpn inh 1% and gsp antagonist -16%.
Screening CCCCCCCCN1[C@@H](CC(=O)OCC)c2ccc(C(F)(F)F)cc2S1(=O)=O returned CCT modulator -1, gsp agonist -3%, uPA generation 21% and gsp antagonist 0%.
CC(C)(C)C(=O)Nc1scc(-c2ccc(-c3ccccc3)cc2)c1C(=O)O was read as CCT modulator 1, TSHR antagonist -50, gsp agonist -79%, uPA generation -3%, MmCpn inh 2% and gsp antagonist 35µM*.
`CN1/C(=C/C(=O)c2ccc(Cl)cc2)Sc2cc3c(cc21)OCO3` gave CCT modulator 0, TSHR antagonist -7, gsp agonist -76%, uPA generation 3%, MmCpn inh -2% and gsp antagonist 32µM*.
For COc1ccc(CN2CCCN(C)CC2)c(OC)c1C the results were CCT modulator 0, TSHR antagonist -119*, gsp agonist -48%, uPA generation 0%, MmCpn inh 0% and gsp antagonist 10%.
COC(=O)c1[nH]c2c(c1C)C(=O)CC(c1cc(OC)ccc1OC)C2 (centres undefined) was read as CCT modulator -2, TSHR antagonist -12, gsp agonist -27%, uPA generation 5.6µM*, MmCpn inh -1% and gsp antagonist 16%.
For COc1ccc(NC(=O)c2nc[nH]c2C(=O)N[C@@H](C)C(=O)OC(C)(C)C)cc1 the results were CCT modulator -1, TSHR antagonist -13, gsp agonist 13µM*, uPA generation 3%, MmCpn inh -1% and gsp antagonist 3%.
For CCOc1cccc(C2/C(=C(/O)c3ccc4c(c3)CC(C)O4)C(=O)C(=O)N2Cc2ccncc2)c1 (centres undefined) the results were CCT modulator -2, TSHR antagonist 3, gsp agonist 5µM*, uPA generation 4%, MmCpn inh -5% and gsp antagonist -13%.
Screening O=C(Cn1cc2c(n1)CCCCC2)N1CCCCC1 returned CCT modulator -2, TSHR antagonist 1, gsp agonist -140%, uPA generation 1%, MmCpn inh 2% and gsp antagonist 9%.
Screening Cc1ccc2[nH]c(=O)c(CN(CCCN(C)C)C(=O)Nc3ccc(F)cc3)cc2c1 returned CCT modulator 2, TSHR antagonist -4, gsp agonist -8%[15.4 µM], uPA generation 3%, MmCpn inh 0% and gsp antagonist 7.1µM*.
Cc1ccc(CSC2=Nc3ccccc3C3=NC(=O)CN23)cc1 was read as CCT modulator 0, TSHR antagonist 6, gsp agonist inconclusive, uPA generation 0%, MmCpn inh -4% and gsp antagonist 10%.
`CC1Cc2cc(/C(O)=C3\C(=O)C(=O)N(Cc4ccncc4)C3c3ccccc3F)ccc2O1` (centres undefined) gave CCT modulator -3, TSHR antagonist 1, gsp agonist 3.2µM*, uPA generation 5%, MmCpn inh -3% and gsp antagonist 7%.
